Screening data as filed in PubChem.
HT1080NT lethal: qHTS for induction of synthetic lethality in tumor cells producing 2HG: qHTS for the HT-1080-NT fibrosarcoma cell line; HT-1080-NT fibrosarcoma viability, CellTiter-Glo ATP luminescence, 48 h; Potency, µM (doses to about 46.1 µM), usual class: cytotoxic; actives 1.6% (n = 360,000); AID 686970, 2013;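 also: NT is the 2HG producing partner of a matched IDH1 knockdown line; nearly all actives have a fitted effect of over 55% in size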
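Fibrosarcoma NT cells, 750 per well in 5% FBS RPMI, were exposed to compound for 48 hours. Viability: CellTiter-Glo luminescence.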
HT1080 IDH1KD tx: qHTS for induction of synthetic lethality in tumor cells producing 2HG: qHTS for the HT-1080-IDH1KD cell line | HT-1080 IDH1 knockdown viability, ATP luminescence, 48 h | Potency, µM (doses to about 46.1 µM), hits mostly cytotoxic | actives 2% (n = 360,000)
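% activity derives from luminescence (CellTiter-Glo), normalised to DMSO and no-cell wells. HT-1080-IDH1KD cells, 750/well, had 48 h compound exposure at 37 °C.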
IL1B secr inh: qHTS for Inhibitors of Inflammasome Signaling: IL-1-beta AlphaLISA Primary Screen. actives 4.7% (n = 360,000). AID 743279, 2014. THP-1 LPS/ATP IL-1B secretion, AlphaLISA, 16 h; stronger effect = lower value. activity change, % at 57.5 µM; in the data active = activity change below about -50%; inconclusive = mostly about -30% to -49%
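THP-1 cells pretreated 1 hr with compounds (up to 57.5 uM final), then stimulated with LPS (250 ng/mL final) plus ATP (1.25 mM final); secreted IL-1B measured by AlphaLISA after 16 hr, decreased signal indicating inhibition.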
TDP1 cell noCPT: qHTS for Inhibitors of human tyrosyl-DNA phosphodiesterase 1 (TDP1): qHTS in cells in absence of CPT; AID 686978, 2013; actives 15% (n = 420,000); Potency, µM (top dose mostly 46.2 µM), actives largely listed as inhibitors; DT40 Tdp1-/- hTDP1 cells, no CPT, ATP luminescence, 48 h; also: nearly all actives have a fitted effect of over 55% in size
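A cellular qHTS used chicken DT40 cells lacking endogenous Tdp1 but carrying stably transfected human TDP1. Compounds were applied without camptothecin, and cell growth kinetics were judged by ATP-dependent luminescence after ≥48 hr.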
TDP1 cell CPT: qHTS for Inhibitors of human tyrosyl-DNA phosphodiesterase 1 (TDP1): qHTS in cells in presence of CPT. chicken DT40 Tdp1-/-;hTDP1 cells + 20 nM CPT, ATP luminescence, 48 h. AID 686979, 2013. Potency, µM (series often up to 46.2 µM), hits mostly inhibitors. actives 12% (n = 420,000); also: nearly all actives have a fitted effect of over 55% in size
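Cell growth measured by CellTiter-Glo luminescence after a minimum 48 h, 37 C compound exposure with 20 nM CPT in Tdp1-knockout DT40 cells stably expressing hTDP1, seeded 400/well; qHTS titration format.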
A number is an active result; [ ] = dose if it differs, or a comment. This is a sample that favours compounds with a hit; in the whole collection about 19% have one here. Unless noted, calls follow the shape of the dose curve; as a rule, active = well fitted curve in the direction sought with a large enough effect; inconclusive = small, poorly fitted or top-dose-only effect, or another doubt; inactive = no such curve, though single readings can be large; an effect the other way counts as inactive or inconclusive.

Screening CCOc1cc(-c2c(C#N)c(N)nc3c2CCc2ccccc2-3)ccc1O returned HT1080NT lethal inactive, HT1080 IDH1KD tx inconclusive, IL1B secr inh inactive, TDP1 cell noCPT 15µM and TDP1 cell CPT 18µM.
CC1CC(N(C(=O)c2ccco2)c2ccccc2)c2ccccc2N1 (centres undefined) was read as HT1080NT lethal inactive, HT1080 IDH1KD tx inconclusive, IL1B secr inh inactive, TDP1 cell noCPT 15µM and TDP1 cell CPT inconclusive.
`COc1ccc(C(=O)O)cc1S(=O)(=O)NCc1ccncc1` gave HT1080NT lethal inactive, HT1080 IDH1KD tx inactive, IL1B secr inh inactive, TDP1 cell noCPT inactive and TDP1 cell CPT inactive.
`CCN(CC)C(=O)[C@H]1CC(CC(=O)NCCCn2ccnc2)C(=O)N2CCc3c([nH]c4ccccc34)[C@]12C` (some centres undefined) gave HT1080NT lethal inactive, HT1080 IDH1KD tx inactive, IL1B secr inh inactive, TDP1 cell noCPT inactive and TDP1 cell CPT inactive.
For CCOc1ccc(C(=O)C(CN2CCOCC2)c2ccccc2)cc1 (centres undefined) the results were HT1080NT lethal inactive, HT1080 IDH1KD tx 9.2µM, IL1B secr inh -95.0, TDP1 cell noCPT 3.26µM and TDP1 cell CPT 3.26µM.
`S=C(Nc1ccc(Cl)cc1)NC1CC2CCCC(C1)N2C1CCCC1` (centres undefined) gave HT1080NT lethal inconclusive, HT1080 IDH1KD tx inconclusive, IL1B secr inh inactive, TDP1 cell noCPT inconclusive and TDP1 cell CPT inconclusive.
Screening CCc1c(C)nc2ncnn2c1Nc1ccc(C)c(C)c1 returned HT1080NT lethal inactive, HT1080 IDH1KD tx inactive, IL1B secr inh inactive, TDP1 cell noCPT inconclusive and TDP1 cell CPT 23µM.
CCc1ccc(S(=O)(=O)c2c(C(=O)c3ccccc3)cnc3ccc(CC)cc23)cc1 was read as TDP1 cell noCPT 14.6µM and TDP1 cell CPT 14.6µM.
Screening CCSc1ncc(Cl)c(C(=O)N2CCN(c3ccccc3OC)CC2)n1 returned TDP1 cell noCPT 4.1µM and TDP1 cell CPT 3.3µM.
`Cc1cc(Cl)ccc1OCC(=O)N(Cc1sccc1C)C1CCS(=O)(=O)C1` (centres undefined) gave TDP1 cell noCPT 18µM and TDP1 cell CPT 23µM.
`CC(C)(CNC(=O)C1c2ccccc2-c2ccccc21)N1CCOCC1` gave HT1080NT lethal inactive, HT1080 IDH1KD tx inactive, IL1B secr inh -68, TDP1 cell noCPT inactive and TDP1 cell CPT inactive.
Screening O=C(c1ccc([N+](=O)[O-])o1)N1CCCCCC1 returned HT1080NT lethal inactive, HT1080 IDH1KD tx inactive, IL1B secr inh inactive, TDP1 cell noCPT inactive and TDP1 cell CPT inconclusive.
Screening S=C(NCCc1ccccc1)Nc1nccs1 returned HT1080NT lethal inactive, HT1080 IDH1KD tx inactive, IL1B secr inh inactive, TDP1 cell noCPT 15µM and TDP1 cell CPT inconclusive.
`CCOC(=O)/C(=C/c1ccc(OC(=O)c2ccncc2)cc1)C(C)=O` gave HT1080NT lethal inactive, HT1080 IDH1KD tx inactive, IL1B secr inh inactive, TDP1 cell noCPT inconclusive and TDP1 cell CPT inconclusive.
`CCOC(=O)c1cnc2ccc(C)cc2c1Sc1ccccc1` gave HT1080NT lethal inactive, HT1080 IDH1KD tx inactive, IL1B secr inh inactive, TDP1 cell noCPT 25.9µM and TDP1 cell CPT inconclusive.
Nc1nc2n(n1)C(c1ccc(Cl)cc1)CC(c1ccc(F)cc1)N2 (centres undefined) was read as HT1080NT lethal inactive, HT1080 IDH1KD tx inactive, IL1B secr inh inconclusive, TDP1 cell noCPT inconclusive and TDP1 cell CPT inconclusive.
CCCc1nn2c(-c3ccccc3)nnc2o1 was read as HT1080NT lethal inactive, HT1080 IDH1KD tx inactive, IL1B secr inh -67, TDP1 cell noCPT inconclusive and TDP1 cell CPT inactive.
For CC(=O)Nc1ccc(-c2csc(Nc3cccc(C)n3)n2)cc1 the results were HT1080NT lethal inactive, HT1080 IDH1KD tx inactive, IL1B secr inh inactive, TDP1 cell noCPT inconclusive and TDP1 cell CPT inconclusive.
Screening Cc1ccc(NC(=O)C(Cc2ccccc2)NS(=O)(=O)c2cccs2)cc1Cl (centres undefined) returned TDP1 cell noCPT inactive and TDP1 cell CPT inactive.
Screening Cc1ccc(C(=O)Nc2ccc3c(c2)OCO3)cc1S(=O)(=O)N1CCOCC1 returned HT1080NT lethal inactive, HT1080 IDH1KD tx inactive, IL1B secr inh inactive, TDP1 cell noCPT inactive and TDP1 cell CPT inactive.
`CC(=O)n1cc(N(C(=O)CCl)c2ccc(Cl)cc2)c2ccccc21` gave HT1080NT lethal 2.3µM, HT1080 IDH1KD tx 6.5µM, IL1B secr inh inactive, TDP1 cell noCPT 1.3µM and TDP1 cell CPT 1.5µM.
`CN1CCN(c2ccc(NC(=O)c3cccc(OCc4ccccc4)c3)cc2)CC1` gave HT1080NT lethal 21µM, HT1080 IDH1KD tx 18µM, IL1B secr inh inactive, TDP1 cell noCPT 23µM and TDP1 cell CPT 23µM.
Cc1cc(Cl)c(OCCOCCN2CCNCC2)c(Cl)c1 was read as HT1080NT lethal inactive, HT1080 IDH1KD tx inactive, IL1B secr inh inactive, TDP1 cell noCPT 12µM and TDP1 cell CPT inconclusive.
`COc1ccc(CNC(=O)CCc2ccc(S(=O)(=O)N3CCCCCC3)cc2)cc1` gave HT1080NT lethal inactive, HT1080 IDH1KD tx inactive, IL1B secr inh inactive, TDP1 cell noCPT inconclusive and TDP1 cell CPT inconclusive.
COc1ccc(N2CCN(C(=O)c3nc(-c4ccc(Cl)cc4)n4c3CCCCC4)CC2)cc1 was read as TDP1 cell noCPT 21µM and TDP1 cell CPT inconclusive.
For O=C(CC1c2cc(F)ccc2C=C(c2ccsc2)N1c1ccc(C#CCCO)cc1)c1ccco1 (centres undefined) the results were HT1080NT lethal inconclusive, HT1080 IDH1KD tx inconclusive, IL1B secr inh inactive, TDP1 cell noCPT 21µM and TDP1 cell CPT inconclusive.
Screening CCOC(=O)c1ccccc1NC(=O)CSc1nc(N)cc(=O)[nH]1 returned HT1080NT lethal inactive, HT1080 IDH1KD tx inactive, IL1B secr inh inactive, TDP1 cell noCPT inactive and TDP1 cell CPT inactive.
COC(=O)c1cccc(-n2c(CCC(=O)O)ccc2-c2ccc(OC)cc2)c1 was read as TDP1 cell noCPT 15µM and TDP1 cell CPT 15µM.
O=C(NNC(=S)NC(=O)c1ccco1)c1ccc(F)cc1 was read as HT1080NT lethal inactive, HT1080 IDH1KD tx inconclusive, IL1B secr inh inactive, TDP1 cell noCPT inconclusive and TDP1 cell CPT inconclusive.
